The full list was thinned out, with hits kept by preference.
HIV RNase H inh-1 – blocks HIV-1 RNase H cleavage of RNA/DNA duplex. 65,000 tested, 1.9% active. RT-RNase H RNA/DNA duplex cleavage, fluorescence. inhibition, % at 10 µM; in the data active means inhibition above about 50%
RmlCD inh mix – mixture blocks RmlC and RmlD coupled enzyme activity; 110,000 tested, 0.39% active; RmlC/RmlD coupled enzyme inhibition, 384-well mixture HTS; inhibition, % at 5.5 µM; in the data active means inhibition above about 30%, passing the limit was not always enough; inconclusive means no clear call, values can overlap the other calls
HIV RNase H inh-2 – confirmation of HIV-1 reverse transcriptase RNase H inhibitors | inhibition, % at 10 µM | Recombinant RT RNase H, fluorescent RNA/DNA duplex cleavage | AID 651 | 1,000 tested, 39% active | shares compounds with HIV RNase H inh-1; in the data active means inhibition above about 48%; inconclusive means no clear call, values can overlap the other calls
Large screens that a line does not name were inactive (follow-up assays come after a bar, where shown).

Cc1cc(C)cc(OCC(=O)Nc2cccc(C(=O)O)c2)c1	none (no result: HIV RNase H inh-1)
O=C(NCCO)c1ccc2[nH]c3c(c2c1)CCCC3	none
Cc1oc(/N=C/c2c(O)ccc3ccccc23)c(C#N)c1C	HIV RNase H inh-1 73 (no result: RmlCD inh mix)
N#CC1=C(N)SC(N)=C(C#N)C1c1ccoc1	HIV RNase H inh-1 86.2 | HIV RNase H inh-2 inactive
CCCCOc1ccc(C2C3CN(C(=O)OCC)CC=C3C(C#N)=C(N)C2(C#N)C#N)cc1OC (configuration not stated)	HIV RNase H inh-1 84 | HIV RNase H inh-2 inactive
CC(C)C(c1nnnn1C1CCCC1)N1c2ccccc2CC1C (configuration not stated)	HIV RNase H inh-1 74 | HIV RNase H inh-2 inactive
Cc1cc(NC(=O)c2cc(-c3ccccc3)on2)n(-c2ccccc2)n1	none
C=CCn1c(=O)/c(=C\c2ccsc2)s/c1=C(/C#N)C(=O)NCCN1CCOCC1	none
CCC(Sc1nc(C)cc(C)n1)C(=O)O (configuration not stated)	none
Cc1cc(C)c2c(n1)nn1c(N3CCN(Cc4ccccc4)CC3)cc(C)nc21	none (no result: RmlCD inh mix)
c1ccc2c(c1)nc1n2C2(N3CCOCC3)CCCC2C1N1CCOCC1 (configuration not stated)	none (no result: RmlCD inh mix)
Cc1ccc(S(=O)(=O)N2CCOCC2)cc1C(=O)N1c2ccccc2Sc2ccccc21	none (no result: HIV RNase H inh-1)
C#CCNC(=O)C1=C[C@H](c2ccc(Br)cc2)[C@@H](CCCO)[C@H](OCC)O1	none (no result: HIV RNase H inh-1)
O=C(NCc1ccco1)c1cnn2c(C(F)(F)F)cc(-c3cccs3)nc12	none
COc1ccc(OC)c(S(=O)(=O)N2CCC(C(=O)NCC3CCCO3)CC2)c1 (configuration not stated)	none
CCOC(=O)c1cnc(SCC(=O)Nc2sc(C)c(C)c2C#N)nc1N	HIV RNase H inh-1 63 | HIV RNase H inh-2 inactive
COc1ccc(C(=O)c2ccc(OC)c(OC)c2)cc1OC	none
O=C(c1cccn2c(=O)c3ccccc3nc12)N1CCN(Cc2ccc3c(c2)OCO3)CC1	none
COc1cccc(-c2nnc3n2N=C(c2cccc(Br)c2)CS3)c1	HIV RNase H inh-1 54 | HIV RNase H inh-2 inconclusive
Cc1ccc(-c2csc(NC(=O)CSc3ncn(-c4ccccc4)n3)n2)cc1	none
COc1ccc(CCNC(=O)COC(=O)c2ccco2)cc1OC	none
Nc1ccc2nc(-c3ccccc3)[nH]c2c1	none (no result: HIV RNase H inh-1)
CC1=C(C#N)C(c2ccoc2)C(C(=O)OCc2ccccc2)=C(N)S1 (configuration not stated)	none
CCn1c(SCC(=O)c2ccc(O)c(O)c2)nnc1-c1ccccc1OC	HIV RNase H inh-1 81.3 | HIV RNase H inh-2 62.1
Cc1cc(NC(=O)CSc2nc(C3CC3)nc3sc4c(c23)CCC(C)C4)no1 (configuration not stated)	HIV RNase H inh-1 70.0 | HIV RNase H inh-2 96.6
NC(CS(=O)O)C(=O)O (configuration not stated)	none (no result: HIV RNase H inh-1)
COc1cc2[nH]c(=O)n(CCC(=O)N3CCN(c4cccc(C)c4C)CC3)c(=O)c2cc1OC	HIV RNase H inh-1 61 | HIV RNase H inh-2 inactive
Nc1c(-c2ccccc2)cnn1C1CCS(=O)(=O)C1 (configuration not stated)	none (no result: HIV RNase H inh-1)
COc1cccc(OCC(=O)Nc2c(C(=O)Nc3ccc(OC)cc3OC)oc3ccccc23)c1	HIV RNase H inh-1 89.1 (no result: RmlCD inh mix) | HIV RNase H inh-2 92.9
COc1cccc(-n2nnnc2SCC(=O)Nc2ccc(C(C)=O)cc2)c1	none (no result: HIV RNase H inh-1)
CC(C)n1c2ccccc2c2nnc(SCC(=O)OCN3C(=O)c4ccccc4C3=O)nc21	RmlCD inh mix 117
N#Cc1cc2c(nc1SCC(=O)Nc1sc3c(c1C#N)CCC3)CCCC2	none (no result: HIV RNase H inh-1)
Cc1[nH]n(C(N)=S)c(=O)c1C(c1ccccc1)C(C#N)C#N (configuration not stated)	HIV RNase H inh-1 51
COc1ccc(C(=S)N(C)C)cc1OC	HIV RNase H inh-1 87 | HIV RNase H inh-2 58
COC(=O)c1ccc(N(C(=O)c2ccco2)C(C(=O)NC2CCCC2)c2ccco2)cc1 (configuration not stated)	none (no result: HIV RNase H inh-1)
Cc1cccn2c(=O)c3cc(C#N)c(=NC(=O)c4ccncc4)n(Cc4ccco4)c3nc12	none (no result: RmlCD inh mix)
C[C@H]1[C@@H](OC(=O)CCC(=O)O)O[C@@H]2OC3(C)CC[C@H]4[C@H](C)CC[C@@H]1[C@@]24OO3	none (no result: HIV RNase H inh-1)
O=C(NC(=O)c1ccc(Cl)cc1)Nc1cc(N2CCCCC2)ncn1	HIV RNase H inh-1 75 (no result: RmlCD inh mix) | HIV RNase H inh-2 99
O=C(O)c1cc(S(=O)(=O)Nc2ccc3oc(=O)sc3c2)ccc1O	HIV RNase H inh-1 82.3 | HIV RNase H inh-2 63.7

From PubChem
